Experimental data published in PubChem BioAssay AID1159580 (chemical genetic matrix, 2015).
The whole screen tested about 5,500 compounds, of which about 2,000 (36%) were called active. Another 18% or so got no clear call; they are omitted. Rule as the data show it: active = normalized growth mostly below about 0.91 (no sharp cut-off); inconclusive = no clear call, values can overlap the other calls; inactive = mostly above about 0.92. The list shows a part of the results.

Test: chemical genetic growth profiling, strain panel (AID 1159580);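 also: tested at 20 µM; growth read once vehicle control cultures reached saturation at 30 °C; 1 = growth at the plate median or of vehicle wells; lower values mean less growth of the strain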
Conditions: growth OD

Measured: normalized growth

CC1(C)C2CC(=O)[C@]3(C)C(CC[C@@]4(C)[C@H](c5ccoc5)OC(=O)[C@H]5O[C@]543)[C@@]2(C)C=C[C@@H]1O (some centres not stated)
inactive: S. cerevisiae deletion strains, locus YBR021W, strain FUR4, hits give low values 0.944 | S. cerevisiae deletion strains, locus YBR229C, strain ROT2, hits give low values 1.02 | S. cerevisiae deletion strains, locus YCL029C, strain bik1, hits give low values 1 | S. cerevisiae deletion strains, locus YDL035C, strain GPR1, hits give low values 1.02 | S. cerevisiae deletion strains, locus YDL074C, strain BRE1, hits give low values 1.01 | S. cerevisiae deletion strains, locus YDL101C, strain DUN1, hits give low values 0.994 | S. cerevisiae deletion strains, locus YDL134C, strain PPH21, hits give low values 0.982 | S. cerevisiae deletion strains, locus YDL185W, strain tfp1, hits give low values 1.01 | S. cerevisiae deletion strains, locus YDL192W, strain arf1, hits give low values 1.01 | S. cerevisiae deletion strains, locus YDR101C, strain arx1, hits give low values 0.993 | S. cerevisiae deletion strains, locus YDR150W, strain NUM1, hits give low values 1.01 | S. cerevisiae deletion strains, locus YDR162C, strain NBP2, hits give low values 1.01 | S. cerevisiae deletion strains, locus YDR318W, strain mcm21, hits give low values 0.99 | S. cerevisiae deletion strains, locus YDR388W, hits give low values 1.01 | S. cerevisiae deletion strains, locus YDR502C, strain sam2, hits give low values 0.967 | S. cerevisiae deletion strains, locus YEL061C, strain CIN8, hits give low values 1.01 | S. cerevisiae deletion strains, locus YER110C, hits give low values 0.986 | S. cerevisiae deletion strains, locus YER155C, strain BEM2, hits give low values 1.01 | S. cerevisiae deletion strains, locus YER167W, strain BCK2, hits give low values 1.02 | S. cerevisiae deletion strains, locus YGL078C, strain dbp3, hits give low values 0.981 | S. cerevisiae deletion strains, locus YGL086W, strain mad1, hits give low values 0.989 | S. cerevisiae deletion strains, locus YGL248W, strain PDE1, hits give low values 0.998 | S. cerevisiae deletion strains, locus YGR135W, strain pre9, hits give low values 0.931 | S. cerevisiae deletion strains, locus YGR252W, strain gcn5, hits give low values 0.844 | S. cerevisiae deletion strains, locus YHR030C, strain SLT2, hits give low values 1.02 | S. cerevisiae deletion strains, locus YHR079C, strain IRE1 (second series), hits give low values 0.99 | S. cerevisiae deletion strains, locus YHR094C, strain hxt1, hits give low values 0.999 | S. cerevisiae deletion strains, locus YHR129C, strain ARP1, hits give low values 1.01 | S. cerevisiae deletion strains, locus YHR200W, strain rpn10, hits give low values 0.975 | S. cerevisiae deletion strains, locus YIL066C, strain RNR3, hits give low values 1.04 | S. cerevisiae deletion strains, locus YIL073C, strain SPO22, hits give low values 1.02 | S. cerevisiae deletion strains, locus YIL125W, strain kgd1, hits give low values 0.995 | S. cerevisiae deletion strains, locus YIR030C, strain dcg1, hits give low values 0.996 | S. cerevisiae deletion strains, locus YJL095W, strain BCK1, hits give low values 1 | S. cerevisiae deletion strains, locus YJL134W, strain LCB3, hits give low values 1.01 | S. cerevisiae deletion strains, locus YJL168C, strain set2, hits give low values 0.993 | S. cerevisiae deletion strains, locus YJL187C, strain SWE1 (second series), hits give low values 0.981 | S. cerevisiae deletion strains, locus YJR043C, strain POL32, hits give low values 1.03 | S. cerevisiae deletion strains, locus YKL009W, strain mrt4, hits give low values 0.988 | S. cerevisiae deletion strains, locus YKL068W, hits give low values 1.01 | S. cerevisiae deletion strains, locus YKL085W, strain MDH1 (second series), hits give low values 1.01 | S. cerevisiae deletion strains, locus YKL085W, strain MDH1, hits give low values 1.01 | S. cerevisiae deletion strains, locus YKR001C, strain vps1, hits give low values 1 | S. cerevisiae deletion strains, locus YLR039C, strain RIC1, hits give low values 1.18 | S. cerevisiae deletion strains, locus YLR058C, strain SHM2, hits give low values 0.996 | S. cerevisiae deletion strains, locus YLR102C, strain apc9, hits give low values 1 | S. cerevisiae deletion strains, locus YLR262C, strain YPT6, hits give low values 1.16 | S. cerevisiae deletion strains, locus YLR268W, strain sec22, hits give low values 1 | S. cerevisiae deletion strains, locus YLR330W, strain CHS5, hits give low values 1 | S. cerevisiae deletion strains, locus YLR371W, strain rom2, hits give low values 1.01 | S. cerevisiae deletion strains, locus YLR418C, strain cdc73, hits give low values 0.936 | S. cerevisiae deletion strains, locus YML016C, strain PPZ1, hits give low values 1.03 | S. cerevisiae deletion strains, locus YML032C, strain rad52, hits give low values 0.998 | S. cerevisiae deletion strains, locus YML124C, strain tub3, hits give low values 0.995 | S. cerevisiae deletion strains, locus YMR078C, strain ctf18, hits give low values 0.998 | S. cerevisiae deletion strains, locus YMR223W, strain ubp8, hits give low values 0.97 | S. cerevisiae deletion strains, locus YMR263W, strain SAP30, hits give low values 0.986 | S. cerevisiae deletion strains, locus YMR307W, strain GAS1, hits give low values 1.1 | S. cerevisiae deletion strains, locus YNL067W, strain RPL9B, hits give low values 0.97 | S. cerevisiae deletion strains, locus YNL128W, strain TEP1, hits give low values 1.02 | S. cerevisiae deletion strains, locus YNL233W, strain BNI4, hits give low values 0.975 | S. cerevisiae deletion strains, locus YNL250W, strain rad50, hits give low values 0.986 | S. cerevisiae deletion strains, locus YNL271C, strain bni1, hits give low values 1 | S. cerevisiae deletion strains, locus YNL298W, strain CLA4, hits give low values 1.01 | S. cerevisiae deletion strains, locus YNL307C, strain MCK1, hits give low values 1 | S. cerevisiae deletion strains, locus YNL322C, strain KRE1, hits give low values 1.01 | S. cerevisiae deletion strains, locus YNR052C, strain pop2, hits give low values 0.967 | S. cerevisiae deletion strains, locus YOL012C, strain htz1 1.21 | S. cerevisiae deletion strains, locus YOL147C, strain pex11, hits give low values 0.993 | S. cerevisiae deletion strains, locus YOR061W, strain CKA2, hits give low values 1.02 | S. cerevisiae deletion strains, locus YOR069W, strain VPS5, hits give low values 1 | S. cerevisiae deletion strains, locus YOR136W, strain idh2, hits give low values 0.985 | S. cerevisiae deletion strains, locus YOR144C, strain elg1, hits give low values 1 | S. cerevisiae deletion strains, locus YOR184W, strain ser1, hits give low values 0.993 | S. cerevisiae deletion strains, locus YOR316C, strain cot1, hits give low values 1.01 | S. cerevisiae deletion strains, locus YPL241C, strain CIN2, hits give low values 1.01 | S. cerevisiae deletion strains, locus YPR119W, strain clb2, hits give low values 0.997 | S. cerevisiae deletion strains, locus YPR141C, strain kar3, hits give low values 1.01 | S. cerevisiae deletion strains, locus YPR163C, strain tif3, hits give low values 0.987 | S. cerevisiae deletion strains, locus YPR167C, strain met16, hits give low values 0.985 | S. cerevisiae deletion strains, strain wtn01, hits give low values 0.998 | S. cerevisiae strains, strain wild type, hits give low values 1.01
